From PubChem
Hits are enriched below; roughly 3.2% of the tested compounds scored in any of these assays.
SSB-PriA inh – inhibitors of Klebsiella pneumoniae PriA binding to SSB C-terminal tail, primary screen, biochemical, AlphaScreen. PriA–SSB C-terminal tail interaction (Klebsiella pneumoniae). AlphaScreen SSBct-PriA binding, biotinylated peptide. inhibition, % at 33 µM. hit rate 0.6% among 430,000. AID 1272365, 2023; in the data active = inhibition mostly above about 37%, no sharp cut-off; inactive = mostly below about 20%;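 note: plate controls were negative control peptide for no effect and reference peptide for full effect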
GDH-TPI counter-1 – GDH-TPI coupling enzyme inhibitors, primary screen, artefact control for M. tuberculosis FBA inhibitor project, biochemical, absorbance, full deck; GDH-TPI coupled enzyme counterscreen, NADH absorbance; inhibition, % at 4.8 µM; hit rate 1.2% among 360,000; AID 588335, 2011; in the data active = inhibition above about 30%;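 note: 0% = DMSO wells and 100% = wells lacking the enzyme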
Mtb FBA inh – Mtb FBA enzyme inhibitors, primary screen, biochemical, fluorescence, strain H37Rv. inhibition, % at 1 µM. hit rate 2.3% among 360,000. AID 588726, 2011. purified M. tuberculosis FBA, fluorescence read-out;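 note: 0% = vehicle and 100% = reference inhibitor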
Target sequence (P9WQA3 whole entry, looked up): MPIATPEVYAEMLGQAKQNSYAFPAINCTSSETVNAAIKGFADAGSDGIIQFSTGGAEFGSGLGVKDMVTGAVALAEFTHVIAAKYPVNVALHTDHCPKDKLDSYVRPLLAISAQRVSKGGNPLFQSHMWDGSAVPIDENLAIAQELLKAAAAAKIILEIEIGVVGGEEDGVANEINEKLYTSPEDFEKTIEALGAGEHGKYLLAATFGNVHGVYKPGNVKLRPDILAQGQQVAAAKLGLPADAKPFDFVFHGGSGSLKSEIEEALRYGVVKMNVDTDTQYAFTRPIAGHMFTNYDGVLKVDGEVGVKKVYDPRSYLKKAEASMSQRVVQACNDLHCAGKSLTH
Rv3671c protease – Rv3671c serine protease inhibitors, primary screen, biochemical, fluorescence polarization, M. tuberculosis H37Rv; inhibition, % at 5.96 µM; hit rate 0.048% among 320,000; P9WHR9; in the data active = inhibition above about 38%;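 note: extracellular domain of Rv3671c used as enzyme; 0% = enzyme with DMSO and 100% = no enzyme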
Mtb bLac sens – beta-lactam sensitization of Mtb H37Rv, H37Rv | AID 434955, 2010 | hit rate 0.27% among 330,000 | M. tuberculosis H37Rv growth with meropenem, percent inhibition | inhibition, % at 25 µM; call rule not given here;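 note: growth measured after seven days incubation then overnight dye step; 0% = bacteria only wells and 100% = bacteria with antibiotic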
UGM FP inh – M. tuberculosis UGM enzyme inhibitors, primary screen, biochemical, fluorescence polarization, single point; UDP-galactopyranose mutase (Mycobacterium tuberculosis (strain ATCC 25618 / H37Rv)), …; purified UGM, fluorescence polarization probe displacement; inhibition, % at 10 µM; hit rate 0.06% among 320,000; AID 504406, 2011; in the data active = inhibition above about 10%, passing the limit was not always enough
Mtb FBA inh conf – M. tuberculosis aldolase blockers, biochemical, fluorescence, strain H37Rv, confirmation; purified M. tuberculosis FBA, fluorescence read-out; hit rate 78% among 5,600; inhibition, % at 1 µM; shares compounds with Mtb FBA inh;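 note: 0% = vehicle wells and 100% = reference inhibitor wells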
GDH-TPI counter-2 – GDH-TPI coupling enzyme inhibitors, artefact control for M. tuberculosis FBA inhibitor project, biochemical, fluorescence, high throughput; inhibition, % at 1 µM; AID 652141, 2013; hit rate 81% among 5,600; shares compounds with Mtb FBA inh; GDH-TPI coupled enzyme counterscreen; in the data active = inhibition above about 10%
* = called active by the depositor; nt = no result given; + = active, no number. Cut-off read from the data, not from the text of the source, unless noted: active = inhibition above about 27%; inactive = the rest.

SMILES	SSB-PriA inh	GDH-TPI counter-1	Mtb FBA inh	Rv3671c protease	Mtb bLac sens	UGM FP inh	Mtb FBA inh conf	GDH-TPI counter-2
COCc1cc(C)nc(OCC(=O)NN=Cc2ccccc2)c1C#N	-3	nt	nt	nt	nt	nt	nt	nt
CN1CCN(S(=O)(=O)c2cccc(C(=O)NCc3ccc(Cl)cc3)c2)CC1	-12	-6	64*	0	-10	-1	48*	44*
CCOC(=O)c1c(C)[n+](-c2ccc(C)cc2)c(CC)c2cc(OC)c(OC)cc12	-13	11	41*	-4	-4	-2	82*	57*
O=C(Cc1ccccc1Cl)N(Cc1ccsc1)Cc1ccco1	-8	nt	nt	nt	nt	nt	nt	nt
COc1ccc(S(=O)(=O)NCC(c2ccsc2)N2CCN(C)CC2)c(C)c1 (stereo not drawn)	6	nt	nt	nt	nt	nt	nt	nt
Cn1ccc(C(=O)Nc2nc(-c3ccc(Oc4ccccc4)cc3)cs2)n1	15	nt	nt	nt	nt	nt	nt	nt
COC(=O)c1cc(-c2ccc(OC)cc2F)nc2nc(SC)[nH]c(=O)c12	0	17	27*	-11	4	0	+	+
Cc1ccc(Cl)cc1N1CCN(S(=O)(=O)c2c(C)nc3scc(C)n3c2=O)CC1	-7	-3	0	-2	-1	-2	nt	nt
CN(C)c1ccc(NC(=O)Cc2ccccc2)c2ccccc12	-16	6	29*	-4	2	-1	39*	34*
Nc1nc(NCCN2CCOCC2)nc(NCc2ccco2)c1[N+](=O)[O-]	-4	nt	nt	nt	nt	nt	nt	nt
C[C@H](NC(=O)[C@@H]1Cc2ccccc2CN1)C(=O)NCC1CCC(C(=O)O)CC1 (stereo partly drawn)	-6	nt	nt	nt	nt	nt	nt	nt
O=C(NCC1CCN(S(=O)(=O)c2cccnc2)CC1)c1cccc(Cl)c1	-7	nt	nt	nt	nt	nt	nt	nt
NC(=O)c1nsc(C(=O)N(c2ccccc2F)C(C(=O)NCc2ccccc2)c2ccc(O)cc2)c1N (stereo not drawn)	16	19	45*	-41	-5	-1	8	-7
O=C(c1ccccc1)N1CCN(c2ccc(N3CCOCC3)nn2)CC1	-4	1	32*	9	-5	1	28*	30*
COc1cccc(CNc2nc3cc(-c4cccc(Cl)c4)sc3c(=O)n2C)c1	nt	15	4	nt	nt	nt	nt	nt
CCCn1c(O)c(N=NC(=O)CNC(=O)c2cccnc2)c2ccccc21	5	6	-4	1	0	-3	nt	nt
COC(=O)c1cc(NC(=O)CC2Oc3ccccc3NC2=O)cc(C(=O)OC)c1 (stereo not drawn)	-5	3	40*	-8	5	-3	79*	69*
CCN(CC)CCNS(=O)(=O)c1ccc2c3c(cccc13)C(=O)N2	-1	9	54*	4	-1	1	61*	60*
Cc1ccc(-c2cn3cccnc3n2)cc1NC(=O)c1ccccc1Cl	1	nt	nt	nt	nt	nt	nt	nt
Cc1ccc(-c2cc(C)nc3nc(N)nn23)cc1	-6	17	83*	4	-6	2	61*	51*
CCCCc1ccc(N=NC(C(=O)Nc2ccc(NC(C)=O)cc2OC)=C(C)O)cc1	11	nt	nt	nt	nt	nt	nt	nt
CCN(CC)CCNC(=O)c1ccccc1N	-5	-4	60*	-3	-24	-1	140*	121*
Cc1nc2c(ccc3ccccc32)s1	-8	nt	nt	nt	nt	nt	nt	nt
O=C(Nc1ccc(C(F)(F)F)cc1)N(Cc1cccs1)C1CCOCC1	-3	nt	nt	nt	nt	nt	nt	nt
Fc1cc(F)c2nc(Nc3nc4cc5c(cc4s3)OCO5)sc2c1	-6	11	32*	-6	-1	1	84*	66*
CCN(CC)c1ccc(C=NNc2nc(C)cc(=O)[nH]2)c(O)c1	0	nt	nt	nt	nt	nt	nt	nt
O=C(CSc1ncccn1)N1N=C(c2cccs2)CC1c1ccc(F)cc1 (stereo not drawn)	7	nt	nt	nt	nt	nt	nt	nt
